# This is a sample that favours compounds with a hit; in the whole collection about 1.8% have one here.
# VDR inhibitor: Inhibitors of the vitamin D receptor (VDR): qHTS; Vitamin D3 receptor (Homo sapiens), P11473; VDR-SRC2-3 peptide fluorescence polarization, 2 h; Potency, µM, for the others: max response, negative = inhibition, hits mostly inhibitors; hit rate 0.93% among 400,000; AID 504847, 2011; also: % is scaled to controls: 0 for no effect and ±100 for the full control effect
# Target sequence (P11473 whole entry, looked up): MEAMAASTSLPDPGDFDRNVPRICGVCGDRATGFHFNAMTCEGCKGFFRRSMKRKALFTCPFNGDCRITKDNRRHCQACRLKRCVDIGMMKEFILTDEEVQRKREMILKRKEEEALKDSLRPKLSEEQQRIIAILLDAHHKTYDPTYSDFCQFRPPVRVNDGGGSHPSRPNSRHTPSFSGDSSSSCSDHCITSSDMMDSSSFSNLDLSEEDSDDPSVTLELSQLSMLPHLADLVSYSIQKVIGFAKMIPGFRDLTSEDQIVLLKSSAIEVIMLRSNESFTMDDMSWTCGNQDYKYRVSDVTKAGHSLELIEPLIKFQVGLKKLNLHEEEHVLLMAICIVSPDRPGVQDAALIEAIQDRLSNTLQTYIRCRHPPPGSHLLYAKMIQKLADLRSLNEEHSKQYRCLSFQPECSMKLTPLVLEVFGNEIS
#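 Fluorescence polarization assay of small-molecule disruption of VDR binding to coregulator peptide SRC2-3. Compounds and controls pin-transferred, then read after 2 h incubation at ambient room temperature.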
# TrxR1 substrate: qHTS Assay for Substrates of Mammalian Selenoprotein Thioredoxin Reductase 1 (TrxR1): qHTS; Thioredoxin reductase 1, cytoplasmic (Rattus norvegicus), O89049; purified TrxR1 substrate turnover, NADPH consumption readout; Potency, µM (series often up to 114 µM), for inactives: at the top dose activity change, negative = substrate turnover; hit rate 0.01% among 390,000; also: % is scaled to controls: 0 for no effect and ±100 for the full control effect; nearly all actives have a fitted effect of over 50% in size
#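 Rat TrxR1, dispensed at 90 nM, was prereduced with 400 uM NADPH (final) for 5 min at ~22 deg C, then incubated with compound 15 min before 400 uM selenite. A first-read NADPH fluorescence drop versus no-compound background flagged substrates.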
# rTrxR1 inhibitor: qHTS Assay for Inhibitors of Mammalian Selenoprotein Thioredoxin Reductase 1 (TrxR1): qHTS | Thioredoxin reductase 1, cytoplasmic (Rattus norvegicus), O89049 | recombinant rTrxR1, NADPH fluorescence consumption, selenite substrate | Potency, µM (top dose mostly 114 µM), for inactives: at the highest dose activity change, negative = inhibition, actives largely listed as inhibitors | hit rate 1% among 390,000; also: % is scaled to controls: 0 for no effect and ±100 for the full control effect; nearly all actives have a fitted effect of over 65% in size
#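 Rat TrxR1 (90 nM in the dispensed reagent) was pre-reduced with 400 uM NADPH for 5 min at room temperature, then incubated with compound for 15 min. After 400 uM selenite was added, NADPH fluorescence (Ex 340/Em 450 nm) was followed for 8 min.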
# Vif-APOBEC3F blk: qHTS for Inhibitors of Vif-A3F Interactions: qHTS | HeLa A3F-eYFP + Vif (tagged APOBEC3F with the HIV-1 protein that degrades it), YFP fluorescence increase | Potency, µM (top dose mostly 46.1 µM), without a hit: at the highest dose activity, negative = active | hit rate 0.2% among 390,000; also: % of control where 0% means no effect; nearly all actives have a fitted effect of over 65% in size
#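 HeLa cells stably expressing Vif plus C-terminally eYFP-tagged A3F were seeded, incubated overnight at 37 deg C, dosed with compound, incubated overnight again at 37 deg C. Yellow fluorescence (Ex 488/Em 500-530) reported blocked Vif-mediated A3F-eYFP degradation.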
# Vif-A3G inh: qHTS for Inhibitors of Vif-A3G Interactions: qHTS; HeLa A3G-eYFP + Vif (tagged APOBEC3G with the HIV-1 protein that degrades it), YFP fluorescence, overnight; hit rate 0.076% among 410,000; AID 602310, 2012; Potency, µM (highest dose often 46.1 µM), for the others: at the top dose activity, negative = active, usual class: inhibitors; DNA dC->dU-editing enzyme APOBEC-3G (Homo sapiens), Q9HC16; also: % is scaled to controls: 0 for no effect and ±100 for the full control effect; nearly all actives have a fitted effect of over 60% in size
#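 HeLa cells stably expressing Vif and C-terminally eYFP-tagged A3G, seeded overnight at 37 deg C, then exposed to compound by pintool overnight at 37 deg C. Rise in yellow fluorescence (Ex 488/Em 500-530, Acumen) marks blocked Vif-driven A3G degradation.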
# VDR inh confirm: qHTS for Inhibitors of the vitamin D receptor (VDR): Hit Validation in Primary Screen | hit rate 89% among 840 | shares compounds with VDR inhibitor | AID 602199, 2012 | Potency, µM, hits mostly inhibitors | VDR-coactivator inhibition assay, qHTS confirmation
# VDR FP fluor: qHTS for Inhibitors of the vitamin D receptor (VDR): Hit Validation using a Fluorescein Assay; shares compounds with VDR inhibitor; VDR-coactivator binding, fluorescein fluorescence polarization; Potency, µM (highest dose often 57.1 µM), inactives show at the highest dose activity change, negative = inhibition, usual class: inhibitors; hit rate 48% among 840; AID 602200, 2012
# VDR bla reporter: qHTS for Inhibitors of the vitamin D receptor (VDR): Hit Validation using a Beta-Lactamase Assay; Potency, µM (series often up to 46.1 µM), without a hit: at the highest dose activity change, negative = inhibition, usual class: inhibitors; AID 602202, 2012; VDR beta-lactamase reporter cells, FRET ratio; cells co-treated with VDR agonist LG190178; shares compounds with VDR inhibitor; hit rate 23% among 840; also: % is scaled to controls: 0 for no effect and ±100 for the full control effect
# VDR cytotox: qHTS for Inhibitors of the vitamin D receptor (VDR): Hit Validation using a Cytotoxicity Assay; shares compounds with VDR inhibitor; cytotoxicity counter-screen, cell viability, qHTS; Potency, µM (top dose mostly 48.3 µM), without a hit: at the top dose activity change, negative = cytotoxicity, usual class: cytotoxic; hit rate 18% among 840; AID 602204, 2012;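 also: plate controls were DMSO for no effect and high-concentration cycloheximide for full effect; nearly all actives have a fitted effect of over 75% in size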
# * = called active by the depositor; ? = inconclusive; · = no result shown; [ ] = another dose, or the depositor's remark. Calls follow the shape of the dose curve; as a rule, active = well fitted curve in the direction sought with a large enough effect; inconclusive = small, poorly fitted or top-dose-only effect, or another doubt; inactive = no such curve, though single readings can be large; an effect the other way counts as inactive or inconclusive. Potency is read from the fitted curve at half-maximal effect.
SMILES,VDR inhibitor,TrxR1 substrate,rTrxR1 inhibitor,Vif-APOBEC3F blk,Vif-A3G inh,VDR inh confirm,VDR FP fluor,VDR bla reporter,VDR cytotox
Cc1ccc(S(=O)(=O)CCC(=O)c2cccc([N+](=O)[O-])c2)cc1,16µM*,11%[57.1 µM],?,-3%,-19%,3.5*,3.2µM*,?,?
Oc1ccc(CN2CCCCC2)c2cccnc12,-7%,10%,-24%,-10%,-1%,·,·,·,·
CCOc1cc(/C=C2\N=C(C)OC2=O)cc(Cl)c1OCC(=O)OC,45µM*,3%[57.1 µM],?,4%,0%,9.5*,?,-2%,10%
COc1cc(/C=C(/C#N)c2nc3ccccc3[nH]2)ccc1OCC(=O)Nc1ccccc1C,?,-3%,-18%,-19%,-12%,·,·,·,·
O=C(O)c1cccc2c1C(=O)c1ccccc1C2=O,-11%,-7%,-9%,3%,0%,·,·,·,·
CCC(=O)NC1=C(NC(C)c2ccccc2)C(=O)c2ccccc2C1=O (centres undefined),3%,-6%,-21%,-3%,-1%,·,·,·,·
CCN(CC)c1ccc(NC(=O)c2ccccc2)cc1S(=O)(=O)Nc1ccccc1OC,?,-7%,5%,0%,0%,3.2*,3.2µM*,1%,-11%
Nc1ccc(N2CCCC2)c(S(=O)(=O)Nc2cccc(C(F)(F)F)c2)c1,40µM*,1%[57.1 µM],-10%[57.1 µM],-2%,1%,11*,?,-4%,17%
COCCNc1cc(-c2ccccc2C)ncn1,30%,·,·,·,·,·,·,·,·
CC1=NN(c2cccc(C(=O)O)c2)C(=O)/C1=C\C=C/c1ccccc1,?,3%[57.1 µM],-77%,-5%,-15%,3.2*,3.2µM*,8.2µM*,?
COc1ccc(NC(=O)/C(Cl)=C(/Cl)S(=O)(=O)Cc2ccc(C)cc2)cn1,16µM*,11%[57.1 µM],2.2µM*,-5%,-24%,19*,13µM*,5.8µM*,21µM*
CCOC(=O)c1nn(-c2ccc(F)cc2)c(=O)c2c(N)scc12,7.9µM*,3%[57.1 µM],16%[57.1 µM],8%,0%,27*,?,40%,34%
Cn1cnc([N+](=O)[O-])c1S(=O)(=O)c1cccc(Cl)c1,45µM*,-4%,?,4%,?,?,25µM*,?,10µM*
O=C(Nc1ccccc1F)c1nc(S(=O)(=O)Cc2ccccc2F)ncc1Cl,14µM*,10%,1.6µM*,2%,-13%,2.8*,8.9µM*,?,12µM*
O=S(=O)(Nc1c(S(=O)(=O)c2ccccc2)c2nc3ccccc3nc2n1C1CCCCC1)c1ccccc1,?,181%,?,11%,-14%,0.35*,0.35µM*,-15%,-18%
CSc1ccc(/C=C2\C=C(C(O)c3ccc(SC)cc3)c3ccccc32)cc1 (centres undefined),·,-6%,-6%,·,-1%,·,·,·,·
Cc1ccc(Nc2c(-c3ccc(C)s3)nc3cccc(C)n23)cc1,-12%,55%,24%,·,·,·,·,·,·
COc1ccc(Cl)cc1NC(=O)CCS(=O)(=O)c1nc(-c2cccs2)cc(C(F)(F)F)n1,20µM*,5%[2.29 µM],?,0%,?,5*,3.5µM*,18µM*,?
CCc1nc2ccc(C(=O)Nc3ccc(NC(C)=O)cc3)cc2nc1CC,-12%,-18%,-12%,-10%,2%,·,·,·,·
Cc1ccc(NN2C(=O)C=CC2=O)cc1,-4%,3%,7%,8%,-2%,·,·,·,·
Cc1ccc(NC(=O)C2CCN(S(=O)(=O)c3ccccc3)CC2)cc1,-2%,8%[57.1 µM],26%[57.1 µM],?,-6%,·,·,·,·
COc1ccc(Cc2c(O)nc(SC)n(C(C)=O)c2=O)cc1,?,16%,17%,2%,1%,?,5.6µM*,7%,6%
Cc1ccc(/C=C/C(=O)c2nc3ccccc3[nH]2)cc1,?,-7%,-14%,-12%,?,?,?,?,-14%
COc1cc2c(NC3CCN(C(C)C)CC3)nc(N3CCCN(C)CC3)nc2cc1OCCCN(C)C,·,72%,?,·,-5%,·,·,·,·
Cc1cn2c(=O)cc(COC(=O)c3cccc(NC(=O)C(C)Oc4ccccc4)c3)nc2s1 (centres undefined),-5%,7%[57.1 µM],22%[57.1 µM],-16%,3%,·,·,·,·
SMILES,VDR inhibitor,TrxR1 substrate,rTrxR1 inhibitor,Vif-APOBEC3F blk,Vif-A3G inh,VDR inh confirm,VDR FP fluor,VDR bla reporter,VDR cytotox
Cc1ccc(-n2nc(C(=O)N(C)Cc3ccccc3)c3c4ccccc4n(C)c3c2=O)cc1,-17%,12%[2.29 µM],20%[2.29 µM],-3%,-2%,·,·,·,·
Cc1ccc(NC(=O)c2cc3c([nH]c2=O)CC(c2ccccc2)CC3=O)cc1 (centres undefined),·,24%,-3%,·,0%,·,·,·,·
Nc1c(C(=O)N2CCCCC2)sc(=S)n1-c1ccccc1,?,-16%,?,-7%,2%,7.1*,7.1µM*,-8%,1%
O=C(O)CN(CC(=O)O)c1ccccc1OCCOc1ccccc1N(CC(=O)O)CC(=O)O,14%,·,·,·,·,·,·,·,·
COc1ccc(C=CC(=O)c2c(OC)cc(OC)c(OC)c2O)cc1,?,-8%[57.1 µM],3%[57.1 µM],2%,-7%,·,·,·,·
Cc1ccccc1Cn1c(=O)n(-c2ccc(Cl)cc2)c(=O)c2c3c(sc21)CCCC3,-10%,0%,8%,-1%,0%,·,·,·,·
Oc1ccc(NCc2ccccc2OCc2ccccc2)cc1,50µM*,0%,?,3%,?,14*,14µM*,6%,?

# Source: PubChem BioAssay (National Center for Advancing Translational Sciences (NCATS))
